In PubChem BioAssay:
A number with no mark means an inactive call. The rule behind the calls is not given here.

These molecules were tested against Pantothenate synthetase (Mycobacterium tuberculosis (strain ATCC 25618 / H37Rv)) (UniProt P9WIL5) (assay: Recombinant Mtb pantothenate synthetase (PanC) inhibitors, coupled enzyme, confirmatory (AID 375;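 note: 0% = full reaction with vehicle and 100% = no enzyme background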)). Conditions: coupled enzyme assay; at 10 µM, hits give high values.
Sequence of Pantothenate synthetase (Mycobacterium tuberculosis (strain ATCC 25618 / H37Rv)) (P9WIL5 whole entry, looked up): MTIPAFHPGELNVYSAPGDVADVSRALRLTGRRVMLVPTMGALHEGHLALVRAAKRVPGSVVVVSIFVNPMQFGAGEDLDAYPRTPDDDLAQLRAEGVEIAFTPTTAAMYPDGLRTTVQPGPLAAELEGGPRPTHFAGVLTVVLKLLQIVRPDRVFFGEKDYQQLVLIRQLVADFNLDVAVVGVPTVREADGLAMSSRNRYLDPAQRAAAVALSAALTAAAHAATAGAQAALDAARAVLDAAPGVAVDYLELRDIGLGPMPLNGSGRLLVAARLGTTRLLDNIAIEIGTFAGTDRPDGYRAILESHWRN

Point of comparison: `Cc1cc(C)n(CC2CC(=O)N(c3ccc(Cl)c(Cl)c3)C2=O)n1` (stereo not drawn), inhibition 0%. Against it:
- CC(C)(C)c1ccc(O)c(N)c1 — higher, 2%
- CCc1ccc(C2CC(c3ccccc3)n3ncnc3N2)cc1 (stereo not drawn) — the same, 0%
- CCOc1cc(S(=O)(=O)NCc2ccc3c(c2)OCO3)ccc1F — higher, 2%
- COC(=O)C(C)C1Sc2ccccc2NC1=O (stereo not drawn) — higher, 11%
- CC(C)n1nnnc1SCC(=O)Nc1ccccc1N1CCOCC1 — higher, 1%
- Cc1nc2ccccc2cc1C(=O)NCc1ccco1 — the same, 0%
- O=C(CSc1nc2ccsc2c(=O)n1NC(=O)c1ccccc1)Nc1nccs1 — the same, 0%
- CCCn1c(SCC(=O)Nc2nnc(-c3ccccc3)s2)nnc1-c1ccccn1 — the same, 0%
- Cc1ccc(S(=O)(=O)NCC(=O)OCN2C(=O)c3ccccc3C2=O)cc1 — higher, 4%
- C=CCn1c(SCc2ccc3nonc3c2)nnc1-c1cccs1 — higher, 7%
- CCCC(=O)Nc1cc(C)c2c(=O)oc3ccccc3c2n1 — higher, 2%
- COc1cccc(OCC(=O)Nc2ccccc2C(N)=O)c1 — higher, 4%
- COC(=O)c1ccc(CSc2nc(-c3ccc(OC)cc3)nc3c2c(=O)n(C)c(=O)n3C)o1 — higher, 10%
- O=S(=O)(NC1=NCCC1)c1cccs1 — the same, 0%
- CCOCC(=O)Nc1sc2c(c1C(=O)OCC)CCCC2 — the same, 0%
- Cc1cc(C)c(Cn2c(=O)n(CCCC(=O)NCc3ccco3)c(=O)c3ccccc32)c(C)c1 — higher, 7%
- CCc1c(C)n([O-])c2c([n+]1=O)CCC2 — the same, 0%
